Rows were chosen to be rich in hits. Some 3.1% of all compounds tested hit in one or more screens of this group.
BoNT F protease – inhibitors of Botulinum neurotoxin F light chain protease; Multiplex microsphere protease cleavage assay, flow cytometry; inhibition, % at 10 µM; hit rate 0.22% among 360,000; in the data active = inhibition above about 35%, passing the limit was not always enough; inconclusive = no clear call, values can overlap the other calls; note: plate controls were buffer without enzyme for full effect and enzyme alone for no effect
Autofluor counter – counter-screen for toxin protease inhibitors: compound fluorescence; fluorescence intensity (test concentration not listed); compound autofluorescence counterscreen, microsphere flow cytometry; active compounds read high; AID 624483; hit rate 3.1% among 360,000; in the data active = fluorescence intensity above about 16000; inconclusive = no clear call, values can overlap the other calls
BoNT A protease – BoNT A light chain protease inhibition. multiplex microsphere protease substrate cleavage, flow cytometry. inhibition, % at 10 µM. hit rate 0.17% among 360,000; note: plate controls were buffer without enzyme for full effect and enzyme alone for no effect
SSB-PriA inh – inhibitors of Klebsiella pneumoniae PriA binding to SSB C-terminal tail | inhibition, % at 33 µM | hit rate 0.6% among 430,000 | AlphaScreen SSBct-PriA binding, biotinylated peptide; in the data active = inhibition mostly above about 37%, no sharp cut-off; inactive = mostly below about 20%;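 note: plate controls were negative control peptide for no effect and reference peptide for full effect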
Anthrax LF prot – blocks Bacillus anthracis lethal factor protease | multiplex microsphere protease cleavage assay, LF | hit rate 0.12% among 360,000 | inhibition, % at 10 µM | P15917 | AID 588501; note: plate controls were buffer without enzyme for full effect and enzyme alone for no effect
Target sequence (P15917 whole entry, looked up): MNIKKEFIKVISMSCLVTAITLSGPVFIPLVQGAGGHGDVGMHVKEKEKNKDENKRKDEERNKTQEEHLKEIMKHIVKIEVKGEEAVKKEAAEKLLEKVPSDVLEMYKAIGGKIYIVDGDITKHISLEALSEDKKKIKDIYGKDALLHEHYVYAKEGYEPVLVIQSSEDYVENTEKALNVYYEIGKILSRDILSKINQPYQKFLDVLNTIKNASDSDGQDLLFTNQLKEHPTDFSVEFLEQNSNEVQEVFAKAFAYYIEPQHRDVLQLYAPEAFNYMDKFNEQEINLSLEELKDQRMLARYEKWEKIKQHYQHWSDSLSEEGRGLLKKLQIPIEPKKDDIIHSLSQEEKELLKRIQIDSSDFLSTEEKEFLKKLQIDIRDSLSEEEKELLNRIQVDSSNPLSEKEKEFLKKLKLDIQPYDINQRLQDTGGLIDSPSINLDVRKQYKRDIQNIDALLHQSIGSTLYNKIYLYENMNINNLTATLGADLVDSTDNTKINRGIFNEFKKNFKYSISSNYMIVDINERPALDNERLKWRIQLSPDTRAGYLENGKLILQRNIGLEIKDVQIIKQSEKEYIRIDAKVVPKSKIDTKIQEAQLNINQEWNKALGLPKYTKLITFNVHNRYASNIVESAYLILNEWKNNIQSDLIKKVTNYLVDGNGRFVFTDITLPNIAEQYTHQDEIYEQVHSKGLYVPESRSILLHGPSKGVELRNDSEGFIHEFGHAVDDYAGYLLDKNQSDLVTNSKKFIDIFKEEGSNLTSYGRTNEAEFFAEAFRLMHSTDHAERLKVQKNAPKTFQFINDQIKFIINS
Numbers without * were called inactive; u = inconclusive; x = not tested or not shown. Cut-off read from the data, not from the text of the source, unless noted: active = inhibition above about 30%; inconclusive = no clear call, values can overlap the other calls; inactive = below that.

SMILES | BoNT F protease | Autofluor counter | BoNT A protease | SSB-PriA inh | Anthrax LF prot
CN1CCN(NC(=O)CSc2cccc3cccnc23)CC1 | x | x | x | 91.0* | x
Cc1ccc(C)c(Cn2nnc3c(=O)[nH]c(C4CCCN(C(=O)CC(C)C)C4)nc32)c1 (stereo not given) | 0.0 | 21556* | 4.6 | 8.3 | -8.5
CCOc1cccc2cc(C(=O)NCCCn3nc(-c4ccncc4)ccc3=O)c(=O)oc12 | x | x | x | -7.0 | x
CC(C)(C)C(=O)N(CCN(C(=O)C(C)(C)C)c1ccccc1)c1ccccc1 | -0.9 | 23201* | 0.7 | -4.1 | -0.5
COC(=O)c1cc(=O)nc2sc(-c3ccc(F)cc3)nn12 | -6.4 | 8601 | -1.1 | -6.5 | -0.6
Cc1cc(=O)oc2cc(OCC(=O)NCc3ccncc3)ccc12 | -5.5 | 10891 | -0.3 | -18.2 | -2.4
Cc1ccccc1Cn1cnc2c(cnn2CCNC(=O)C(C)(C)C)c1=O | x | x | x | -6.0 | x
COc1ccc(NC(=O)c2oc3ccccc3c2C)c(OC)c1 | -3.3 | 22634* | u | -14.4 | -0.1
Cc1ccc(S(=O)(=O)Nc2cc(-c3nn(C)c(=O)c4ccccc34)ccc2N2CCOCC2)cc1 | 4.1 | 22492* | u | -8.9 | -3.8
COc1ccc(C2=NOC(C(=O)NCc3ccccc3)C2)cc1 (stereo not given) | -2.1 | 7990 | 0.9 | -12.8 | 2.8
C=CCSc1ncnc2c1oc1nc3c(cc12)COC(C)(C)C3 | 1.0 | 5360 | -0.1 | -8.0 | 7.0
CN(C)CCN(C)Cc1c2ccccc2c(CN(C)CCN(C)C)c2ccccc12 | 2.9 | 2999 | 33.0* | -11.0 | -6.8
ON=Cc1cc(Br)ccc1OCc1ccc(F)cc1 | x | x | x | -21.3 | x
O=C1[C@H]2[C@H](ON3CCCC[C@H]23)C(=O)N1c1cccc(C(F)(F)F)c1 | 0.9 | 4905 | -0.9 | 5.8 | 3.9
O=C(CSc1ccc(-c2ccccc2)nn1)NC1CCCCC1 | 6.2 | 4894 | -2.1 | -18.1 | -0.4
CC(C)NC(=O)c1noc2cc([N+](=O)[O-])ccc12 | -0.7 | 9065 | 0.1 | 4.0 | 0.6
Cc1nn(C(C)CC(=O)Nc2cc(Cl)cc(Cl)c2)c(C)c1C (stereo not given) | x | x | x | -8.0 | x
COC(=O)c1ccc(CSc2nc(C)nc3sc(C)c(C)c23)o1 | 4.6 | 22019* | 1.2 | -16.1 | -0.2
CCOc1cc(C(=S)N2CCCCC2)ccc1OCC(=O)NCc1ccccc1 | 4.7 | 22179* | u | 7.1 | -0.7
COC(=O)c1ccc(Oc2coc3cc(OC(=O)C4CCCCC4)ccc3c2=O)cc1 | x | x | x | 5.0 | x
COc1ccc(S(=O)(=O)NCCn2ccnc2-c2ncccn2)c(C)c1 | x | x | x | 81.0* | x
O=C1CSC(=S)N1/N=C/C=C/c1ccccc1 | 10.9 | 1986 | 42.8* | x | 20.6
Cc1cccc2c1N(N=O)CCC2 | -27.7 | 2059 | -1.7 | 3.6 | -0.8
O=C(NCCc1ccccc1)c1ccccc1F | -9.1 | 2007 | -0.6 | -1.8 | 1.4
c1cncc(CSc2ccc(-c3ccc(-n4ccnc4)cc3)nn2)c1 | x | x | x | -2.0 | x
SMILES | BoNT F protease | Autofluor counter | BoNT A protease | SSB-PriA inh | Anthrax LF prot
CCN(CC)S(=O)(=O)c1ccc(C(=O)Nc2ccc(Cc3ccncc3)cc2)cc1 | 2.8 | 3431 | -1.1 | -21.5 | -7.5
CN(C(=O)C(=O)Nc1nc(-c2ccccn2)cs1)C1CCSC1 (stereo not given) | x | x | x | 138.0* | x
Cc1c(C(=O)O)oc2ccc(S(=O)(=O)NCc3ccc(F)cc3)cc12 | -5.6 | 24054* | -1.6 | -14.8 | -2.3
CS[C@H]1CCN(C(=O)c2ccco2)C1 | x | x | x | -14.0 | x
COc1cccc(C2=NOC(C(=O)NC3CCCCC3)C2)c1 (stereo not given) | 5.5 | 10640 | 0.6 | -0.2 | -4.8
O=C(O)CCc1ccc(S(=O)(=O)NCCc2ccccc2)cc1 | 0.2 | 20869* | -2.6 | -14.4 | 1.1
CCCC(=O)Nc1nn(CCC)c2nc3ccccc3cc12 | -4.4 | 21458* | -1.3 | -29.8 | -2.6
O=C(Nc1ccon1)c1ccccc1F | -1.2 | 23297* | 0.7 | -12.6 | 2.8
CCOc1cc(NC(=S)Nc2cccc(C)c2)c(OCC)cc1NC(=O)CC(C)C | -4.0 | 22828* | -0.8 | -7.6 | -1.9
Clc1cccc(CSc2ncn(-c3ccccc3)n2)c1 | -3.5 | 16759* | -0.9 | -57.1 | 0.4
Brc1ccc(-c2nn3c(Cc4ccccc4)nnc3s2)o1 | 0.9 | 3422 | -0.9 | -13.0 | -0.5
O=S(=O)(/C=C/c1ccccc1)N1CCN(c2ccc3nnc(-c4ccco4)n3n2)CC1 | x | x | x | -12.0 | x
CCOC(=O)C1=C(C)NC(C)=C(C(=O)OCC)C1c1cccc(C)n1 | -4.6 | 6096 | -0.2 | 0.8 | 2.6
CCN1C(=O)C(=Cc2cc(C)n(C3CC3)c2C)C(=O)N(CC)C1=S | 8.2 | 2840 | 41.0* | 9.4 | 15.6
CCNC(=O)N1CCC(Oc2cccnc2)CC1 | x | x | x | -5.0 | x
COc1ccc(-c2c[n+]3c4n2CCCCC4=C(c2ccc(Br)cc2)C3)cc1 | -15.8 | 22490* | u | 34.5 | 1.9
CCOc1cc(/C=N/NC(=O)Cn2nc([N+](=O)[O-])cc2C)cc(Br)c1OCc1ccccc1C | -1.9 | 16860* | -0.8 | x | -0.5
N#CC(=NNc1ccccc1Cl)C(=O)c1ccccc1 | x | x | x | 6.7 | x
O=C(NCc1ccco1)c1ccccc1NS(=O)(=O)c1cccs1 | 3.4 | 19002* | 3.3 | 3.8 | -3.7
O=C(Nc1ccc2c(c1)oc1ccccc12)c1cccnc1 | -10.0 | 3064 | -1.0 | -12.1 | 0.2
COc1ccc(S(=O)(=O)NCCCN2CCN(c3ccccc3)CC2)cc1 | x | x | x | -1.0 | x
CCOc1ccc2nc(N=Cc3c(C)[nH]n(-c4ccc(C)cc4)c3=O)sc2c1 | x | x | x | -4.7 | x
Cc1ccc(C)c(S(=O)(=O)N2CCN(Cc3cc4c(cc3O)OCO4)CC2)c1 | -15.7 | 9818 | -4.0 | 41.2* | 1.2
c1cnc2c(c1)ccc1cccnc12 | 3.1 | 4499 | -3.3 | 101.7* | 4.7
COc1cccc(C2=NN(C(=O)c3ccc(F)cc3)C(c3cccc4nccnc34)C2)c1 (stereo not given) | x | x | x | -6.0 | x
SMILES | BoNT F protease | Autofluor counter | BoNT A protease | SSB-PriA inh | Anthrax LF prot
CC(C)(C)OC(=O)NCCCCCc1nnc(SCC(=O)Nc2cccc(Cl)c2)o1 | -3.2 | 16480* | 0.2 | -6.3 | 0.3
O=c1ccc(-c2ccccc2)nn1CCCNS(=O)(=O)c1cccc(C(F)(F)F)c1 | x | x | x | -10.0 | x
CC(=O)Cn1cnc2c(cnn2-c2ccc(F)cc2)c1=O | -9.3 | 4218 | -0.4 | x | -2.9
COc1ccc(S(=O)(=O)NCCCCCC(=O)NCCCN2CCOCC2)cc1 | 2.0 | 20933* | 3.3 | -12.8 | -1.7
CC(C)NC(=O)CSc1cccc2cccnc12 | x | x | x | 34.1 | x
Cc1ccc(NC(=O)N2CCCC(c3ccccc3)C2)cc1 (stereo not given) | -40.7 | 3817 | -1.4 | -1.5 | 12.6
COc1ccc(C2=NOC(C(=O)N3CCOCC3)C2)cc1OC (stereo not given) | -5.3 | 23787* | -5.0 | 9.4 | -0.2
Cc1c(NC(=O)/C=C/c2cccs2)c(=O)n(-c2ccccc2)n1C | -1.4 | 22938* | -0.2 | 0.5 | -0.2
CCOC(=O)Cc1csc(SCC(=O)C(C#N)=C(C)N)n1 | x | x | x | -14.1 | x
COc1ccc(NS(=O)(=O)c2ccc3c(c2)CCC(=O)N3)c(OC)c1 | -1.2 | 16726* | -0.2 | -3.2 | 1.5

Source: PubChem BioAssay
